# Screen size: about 39,000 compounds; about 3,300 (8.5%) were called active. Only a selection was taken, and actives are over-represented in it overall.
# System: HepG2
# Assay: cytotoxicity call (relative viability < 0.9)
# Conditions: 10 µM
row,SMILES,cytotoxicity call
1,C[C@@H]1CCCCO[C@@H](CN(C)S(=O)(=O)c2ccc(Cl)cc2)[C@@H](C)CN([C@H](C)CO)C(=O)c2cc(NC(=O)Nc3ccc(F)cc3)ccc2O1,inactive
2,C[C@@H]1CN([C@@H](C)CO)S(=O)(=O)c2ccc(-c3cccc(C(=O)N(C)C)c3)cc2O[C@@H]1CN(C)C(=O)Cc1ccccn1,inactive
3,C[C@@H]1CCCCO[C@@H](CN(C)C(=O)CCCN(C)C)[C@H](C)CN([C@@H](C)CO)C(=O)c2cc(NS(=O)(=O)c3cn(C)cn3)ccc2O1,inactive
4,CC(=O)Oc1ccccc1C(=O)Nc1ncc([N+](=O)[O-])s1,active
5,C[C@@H]1CCCCO[C@@H](CN(C)Cc2ccc(C(=O)Nc3ccccc3N)cc2)[C@@H](C)CN([C@H](C)CO)C(=O)c2cc(NC(=O)c3ccccc3)ccc2O1,active
6,COc1ccc(/C=C/CN(C/C=C/c2ccc(OC)cc2)CCCCNS(=O)(=O)c2cccc3cnccc23)cc1,active
7,CNC[C@@H]1OCCCC[C@@H](C)Oc2ccc(NC(=O)c3ccncc3)cc2C(=O)N([C@H](C)CO)C[C@@H]1C,inactive
8,Cc1noc(C)c1S(=O)(=O)N(C)C[C@H]1Oc2ccc(NC(=O)c3ccncc3)cc2CC(=O)N([C@H](C)CO)C[C@@H]1C,inactive
9,C[C@@H]1CN([C@H](C)CO)C(=O)c2cccc(NC(=O)Nc3ccc4c(c3)OCO4)c2O[C@H]1CN(C)Cc1ccc(Oc2ccccc2)cc1,active
10,Cc1cc(C)n(-c2nc(=O)cc(C)[nH]2)n1,inactive
11,COc1ccc(NC(=O)Nc2ccc3c(c2)C(=O)N([C@@H](C)CO)C[C@H](C)[C@H](CN(C)CC2CCCCC2)OCCCC[C@@H](C)O3)cc1,inactive
12,Cc1cc2nc3c(=O)[nH]c(=O)nc-3n(CC(O)C(O)C(O)CO)c2cc1C (stereo not drawn),inactive
13,C[C@@H]1CCCCO[C@@H](CN(C)Cc2ccccc2)[C@H](C)CN([C@@H](C)CO)C(=O)c2cc(NC(=O)Nc3ccccc3)ccc2O1,active
14,C[C@@H]1CN([C@@H](C)CO)C(=O)CCCn2nncc2CO[C@H]1CN(C)C(=O)Nc1ccc2c(c1)OCCO2,inactive
15,C[C@@H]1CCCCO[C@@H](CN(C)C(=O)Nc2ccccc2)[C@@H](C)CN([C@H](C)CO)C(=O)c2cc(NC(=O)Nc3ccc(C(F)(F)F)cc3)ccc2O1,active
16,NC(=O)c1cccc(Br)n1,inactive
17,O=C1N[C@@H](Cc2c[nH]c3ccccc23)COC(=O)[C@@H](Cc2ccc(F)cc2)CCC=CC[C@H]1CC(=O)N(CCO)Cc1ccccc1,inactive
18,COc1ccc(NC(=O)Nc2ccc3c(c2)C(=O)N([C@H](C)CO)C[C@@H](C)[C@@H](CN(C)Cc2ccc(Cl)c(Cl)c2)O3)cc1,inactive
19,O=C(C[C@@H]1C[C@H]2c3cc(NS(=O)(=O)c4ccc(F)cc4)ccc3O[C@H]2[C@H](CO)O1)NCCc1ccccc1,inactive
20,Cc1ccc(S(=O)(=O)Nc2ccc3c(c2)CC(=O)N([C@@H](C)CO)C[C@H](C)[C@H](CN(C)S(C)(=O)=O)O3)cc1,inactive
21,CC/C=C\C/C=C\C/C=C\C/C=C\C/C=C\C/C=C\CCC(=O)OCC,inactive

row,SMILES,cytotoxicity call
1,Nc1nnc(C(=O)N2CCCCC2)[nH]1,inactive
2,O=S1(=O)CO[C@@H](c2ccccc2)CN1,inactive
3,C[C@@H]1CN([C@@H](C)CO)C(=O)c2cc(NS(=O)(=O)c3cn(C)cn3)ccc2O[C@@H](C)CCCCO[C@H]1CN(C)C(=O)c1ccncc1,inactive
4,C[C@@H]1CN([C@@H](C)CO)C(=O)c2cc(NC(=O)C3CCCCC3)ccc2O[C@@H](C)CCCCO[C@@H]1CN(C)C(=O)Nc1cccc2ccccc12,active
5,C[C@@H]1CCCCO[C@@H](CN(C)C(=O)Nc2cccc3ccccc23)[C@H](C)CN([C@@H](C)CO)C(=O)c2cc(NS(=O)(=O)c3cn(C)cn3)ccc2O1,inactive
6,CC(C)C[C@H](NP(=O)(O)O[C@H]1O[C@@H](C)[C@@H](O)[C@@H](O)[C@@H]1O)C(=O)N[C@H](Cc1c[nH]c2ccccc12)C(=O)O,inactive
7,C[C@@H]1CCCCO[C@H](CN(C)Cc2ccccc2)[C@H](C)CN([C@@H](C)CO)C(=O)c2cc(NC(=O)C3CCCCC3)ccc2O1,inactive
8,C[C@@H]1CN([C@@H](C)CO)S(=O)(=O)c2ccc(Br)cc2O[C@H]1CN(C)Cc1ccccc1F,inactive
9,C[C@H]1CN([C@@H](C)CO)S(=O)(=O)c2ccc(C3=CCCC3)cc2O[C@@H]1CN(C)C(=O)Cc1ccncc1,inactive
10,CN1N=C(C(N)=O)CCC1=O,inactive
11,CC(=O)OC[C@H]1O[C@H](C/C=N/O[C@H](C)c2cn([C@@H]3COC[C@H]3O)nn2)C=C[C@@H]1OC(C)=O,inactive
12,OCc1cccc(Cn2cncn2)c1,inactive
13,COc1ccc(S(=O)(=O)N2C[C@H](O)COC[C@@H]3O[C@H](CC(=O)NCCCN(C)C)CC[C@H]32)cc1,inactive
14,O=C(C[C@H]1C[C@@H]2c3cc(NC(=O)c4ccc5c(c4)OCO5)ccc3O[C@@H]2[C@@H](CO)O1)NCCN1CCCCC1,inactive
15,Nc1nc(=S)c2ncn([C@@H]3O[C@H](CO)[C@@H](O)[C@H]3O)c2[nH]1,active
16,COc1ccc(CN(C)C[C@H]2OCCCC[C@@H](C)Oc3ccc(NC(=O)C4CCCCC4)cc3C(=O)N([C@H](C)CO)C[C@H]2C)cc1,inactive
17,C[C@@H]1CCCCO[C@@H](CN(C)C(=O)Nc2ccccc2)[C@H](C)CN([C@H](C)CO)C(=O)c2cc(NS(=O)(=O)c3ccc(F)cc3)ccc2O1,active
18,Clc1ccc2c(c1)C(N1CCNCC1)=Nc1ccccc1O2,active
19,C[C@H](CO)N1C[C@H](C)[C@H](CN(C)CC2CCCCC2)Oc2c(NC(=O)c3cnccn3)cccc2C1=O,inactive
20,Cl.N=C(N)n1cccn1,inactive
21,Cn1cc(CO)cn1,inactive

# Source: the antibiotic and cytotoxicity screens of Wong et al. (2023)
